Data published in PubChem BioAssay.
Values joined by “and” are separate entries in the source; they are usually repeats but may differ in a detail not shown here. Equal values may be shown once. Some structures have more than one record in an assay (separate samples or runs), and their calls can disagree. Active and inactive are the calls of the source.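 Rule for the calls, unless noted: active = compounds whose cell count with miR-34 switched on is under 0.7 times the count with it off; inactive = the rest.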

Columns and labels:
[1] = viability loss with induced miR-34 in A549 – imaging, A549 dox-inducible miR-34, nuclei and caspase counts, primary screen (AID 1347080); conditions: A549 miR-34 inducible, Hoechst nuclei count, 48 h
[2] = blockers of cellular phospholipid synthesis – cell-based, LOPAC library, screen 4, primary screen (AID 1347384; call rule not given here); conditions: animal cells, phospholipid biosynthesis inhibition screen; at 10 µM
[3] = molecular target: NAD(+) hydrolase SARM1 (Homo sapiens) (UniProt Q6SZW1); assay: blocking NAD cleavage by SARM1 SAM-TIR – cell lysate, NAD-Glo luminescence (AID 1508614;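 active = compound whose remaining NAD level is above about 45 nM, limit read from the data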;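 note: higher remaining NAD means stronger inhibition of SARM1 NADase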); conditions: SAM-TIR HEK293T lysate NADase, at 1 µM, stronger effect = higher value
NAD(+) hydrolase SARM1 (Homo sapiens), sequence (Q6SZW1 whole entry, looked up, the tested form may be a part): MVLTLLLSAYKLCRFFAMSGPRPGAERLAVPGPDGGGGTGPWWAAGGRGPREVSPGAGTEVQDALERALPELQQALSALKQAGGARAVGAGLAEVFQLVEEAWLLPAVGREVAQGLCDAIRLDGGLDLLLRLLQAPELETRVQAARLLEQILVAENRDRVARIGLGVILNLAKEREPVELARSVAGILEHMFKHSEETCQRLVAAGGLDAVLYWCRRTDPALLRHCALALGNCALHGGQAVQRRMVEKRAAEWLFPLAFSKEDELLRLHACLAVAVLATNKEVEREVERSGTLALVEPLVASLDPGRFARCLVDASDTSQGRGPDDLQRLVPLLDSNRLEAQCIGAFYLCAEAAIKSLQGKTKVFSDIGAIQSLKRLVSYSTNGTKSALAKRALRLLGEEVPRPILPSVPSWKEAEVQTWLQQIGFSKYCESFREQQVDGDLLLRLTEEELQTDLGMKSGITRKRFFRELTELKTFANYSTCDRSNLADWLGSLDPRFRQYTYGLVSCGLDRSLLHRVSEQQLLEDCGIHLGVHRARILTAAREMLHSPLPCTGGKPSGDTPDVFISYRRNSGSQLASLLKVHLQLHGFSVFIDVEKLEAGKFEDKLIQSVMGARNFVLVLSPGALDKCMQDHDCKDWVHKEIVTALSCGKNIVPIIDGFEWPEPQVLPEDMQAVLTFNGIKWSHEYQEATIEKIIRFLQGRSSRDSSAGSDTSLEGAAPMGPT

[4] = molecular target: Mitogen-activated protein kinase 7 (Homo sapiens) (UniProt Q13164); assay: Gal4-ERK5 driven luciferase induction – cell-based, HTS, primary screen (AID 1508626;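 active = luciferase signal above three times the same-plate solvent-only control wells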;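 note: luciferase driven by Gal4-ERK5 fusion binding five Gal4 sites before minimal TATA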); conditions: HeLa Gal4-ERK5 transactivation, 18 h, at 5 µM, stronger effect = higher value
Mitogen-activated protein kinase 7 (Homo sapiens), sequence (Q13164 whole entry, looked up, the tested form may be a part): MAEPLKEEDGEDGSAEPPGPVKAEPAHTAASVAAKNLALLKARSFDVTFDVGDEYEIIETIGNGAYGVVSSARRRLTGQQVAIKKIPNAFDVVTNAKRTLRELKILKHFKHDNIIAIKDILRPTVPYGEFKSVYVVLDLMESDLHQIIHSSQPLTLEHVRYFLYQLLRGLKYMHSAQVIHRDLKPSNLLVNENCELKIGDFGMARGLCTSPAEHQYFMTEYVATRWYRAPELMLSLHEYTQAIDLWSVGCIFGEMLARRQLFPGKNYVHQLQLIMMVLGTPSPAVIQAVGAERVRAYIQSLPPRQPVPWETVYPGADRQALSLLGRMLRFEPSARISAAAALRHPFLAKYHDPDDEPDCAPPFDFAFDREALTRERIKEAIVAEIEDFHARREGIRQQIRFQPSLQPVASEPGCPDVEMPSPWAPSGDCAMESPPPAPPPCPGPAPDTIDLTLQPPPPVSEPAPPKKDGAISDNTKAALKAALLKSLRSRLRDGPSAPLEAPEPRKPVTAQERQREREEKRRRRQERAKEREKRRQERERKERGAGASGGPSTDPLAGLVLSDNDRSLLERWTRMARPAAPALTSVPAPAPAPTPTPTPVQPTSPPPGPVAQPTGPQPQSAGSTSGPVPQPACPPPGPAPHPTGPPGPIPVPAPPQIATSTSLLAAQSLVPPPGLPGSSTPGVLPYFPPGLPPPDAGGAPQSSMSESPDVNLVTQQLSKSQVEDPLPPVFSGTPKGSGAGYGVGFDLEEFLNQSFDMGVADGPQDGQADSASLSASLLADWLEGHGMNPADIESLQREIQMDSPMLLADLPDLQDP

[5] = galactose survival enhancers in mitochondrial complex I cybrids – cell-based, galactose medium, ATP luminescence, primary screen (AID 1645843;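 active = z-score of at least 1.8 in each of two replicates, scored against plate mean and spread of sample wells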;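 note: positive z means more ATP and so rescue of galactose-driven cybrid death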); conditions: complex I mutant cybrid cells, 72 h, stronger effect = higher value
[6] = MELAS cybrid and Rieske KO viability enhancers – cell-based, MELAS cybrids, Rieske KO mouse fibroblasts, CellTiter-Glo, primary screen (AID 1508586;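 active = mean z-score across replicates of 1.96 or higher in either the MELAS or the Rieske mutant cell line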;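 note: z relative to plate mean and SD of compound and empty wells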); conditions: low glucose
[7] = growth inhibition, single agent or in combination, cell-based, chromothripsis tumors, cisplatin or BGB combos (AID 1671449; in the data active = inhibition above about 80%;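 note: cells exposed for 96 hours; 0% = vehicle DMSO and 100% = killing by high DMSO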); conditions: LFS_MB_P medulloblastoma cells
[8] = growth inhibition, single agent and combos, cell-based, chromothripsis tumors, cisplatin or BGB combos (AID 1671450; in the data active = inhibition above about 80%;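 note: cells exposed to compound for four days; 0% = vehicle DMSO and 100% = cell killing by high DMSO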); conditions: HDN33 neuroblastoma cells, stronger effect = higher value
[9] = growth inhibition, single agents and combos, ICB984, cell-based, cisplatin or BGB combos, synergistic combos for chromothripsis tumors (AID 1671451; call rule not given here;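 note: cells exposed for 96 hours before readout; 0% = vehicle DMSO and 100% = killing by high DMSO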); conditions: ICB984 medulloblastoma cells, drug combinations, stronger effect = higher value
[10] = growth inhibition, single agents and combos, LFS_MB_1R, cell-based, cisplatin or BGB combos, synergistic combos for chromothripsis tumors (AID 1671452; in the data active = inhibition above about 80%;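 note: cells exposed for 96 hours before readout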); conditions: LFS_MB_1R medulloblastoma cells, stronger effect = higher value
[11] = growth inhibition, single agents and combos, HTB85, cell-based, BGB or cisplatin IC20 combos, synergistic combos for chromothripsis tumors (AID 1671453; in the data active = inhibition above about 80%;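 note: cells exposed for 96 hours before readout; 0% = vehicle DMSO and 100% = high DMSO killing control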); conditions: HTB85 osteosarcoma cells, drug combinations, stronger effect = higher value
[12] = growth inhibition, single agents and combos, CRL2098, cell-based, BGB or cisplatin IC20 combos, synergistic combos for chromothripsis tumors (AID 1671454; in the data active = inhibition above about 80%;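 note: cells exposed for 96 h before readout; 0% = vehicle DMSO and 100% = killing by high DMSO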); conditions: CRL2098 osteosarcoma cells, drug combinations, stronger effect = higher value
[13] = growth inhibition, single agents and combos, HD-MB03, cell-based, BGB or cisplatin IC20 combos, synergistic combos for chromothripsis tumors (AID 1671455; in the data active = inhibition above about 83%;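 note: 0% = vehicle DMSO and 100% = high DMSO as cytotoxic control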); conditions: HD-MB03 medulloblastoma cells, stronger effect = higher value
[14] = stronger effect = lower value, cell number ratio, induced over uninduced
[15] = measured here: relative caspase fold change +Dox/-Dox
[16] = measured here: total cells with miR-34 induction, stronger effect = lower value
[17] = measured here: total cells without miR-34 induction
[18] = MELAS cybrid survival, CellTiter-Glo 48 h, stronger effect = higher value
[19] = Rieske KO mouse fibroblast survival, CellTiter-Glo 72 h
[20] = measured here: combination with BGB IC40, at 0.05 µM

## CCN(CC)CCNC(=O)c1ccc(NC(C)=O)cc1
[1]; [14]
  fold change: 1.04 (inactive) and 0.905 (inactive)
[1]; [15]
  fold change: 1.99 and 4.44
[1]; [16]
  cell count: 10300 and 12600
[1]; [17]
  cell count: 9910 and 14000
[2]
  outcome: inactive
[3]
  remaining NAD: 10 nM (inactive)
[4]
  luciferase signal: 32 AU (inactive)
[5]
  z-score: 0.34 (inactive)

## NCCCC(=O)O
[1]; [14]
  fold change: 1.09 (inactive)
[1]; [15]
  fold change: 1.86
[1]; [16]
  cell count: 10000
[1]; [17]
  cell count: 9160
[2]
  outcome: inactive
[3]
  remaining NAD: 10 nM (inactive)
[4]
  luciferase signal: 56 AU (inactive)
[5]
  z-score: 0.26 (inactive)

## Cc1cc(N)c2ccccc2[n+]1CCCCCCCCCC[n+]1c(C)cc(N)c2ccccc21
[1]; [14]
  fold change: 1.04 (inactive) and 0.959 (inactive)
[1]; [15]
  fold change: 1.28 and 1.58
[1]; [16]
  cell count: 1900 and 2180
[1]; [17]
  cell count: 1830 and 2270
[2]
  outcome: inactive
[6]; [18]
  z-score: -3.39 (inactive)
[6]; [19]
  z-score: -2.46
[3]
  remaining NAD: 10 nM (inactive)
[5]
  z-score: -1.04 (inactive)

## CC(C(=O)O)c1ccc(CC2CCCC2=O)cc1 (stereo unspecified)
[1]; [14]
  fold change: 1.07 (inactive) and 1 (inactive)
[1]; [15]
  fold change: 0.862 and 2.11
[1]; [16]
  cell count: 11000 and 10200
[1]; [17]
  cell count: 10200
[2]
  outcome: inactive
[3]
  remaining NAD: 10 nM (inactive)
[5]
  z-score: 0.695 (inactive) and 0.805 (inactive)

## O=C(O)CCCCCCCC(=O)O
[1]; [14]
  fold change: 0.959 (inactive) and 0.941 (inactive)
[1]; [15]
  fold change: 0.966 and 3.31
[1]; [16]
  cell count: 9890 and 11100
[1]; [17]
  cell count: 10300 and 11800
[2]
  outcome: inactive
[3]
  remaining NAD: 10 nM (inactive)
[4]
  luciferase signal: 24 AU (inactive)
[5]
  z-score: 0.635 (inactive)
[7]; at 0.5 µM, stronger effect = higher value
  inhibition: 14.6% (inactive)
[7]; measured here: combination with BGB IC20, at 0.005 µM
  inhibition: -16.4%
[7]; measured here: combination with BGB IC40, at 0.005 µM
  inhibition: -8.17%
[7]; [20]
  inhibition: 6.68%
[7]; measured here: combination with cisplatin, at 0.5 µM, stronger effect = higher value
  inhibition: 8.46%
[7]; measured here: combination with cisplatin, at 5 µM, stronger effect = higher value
  inhibition: -13.6%
[8]; BGB combo, at 5 µM
  inhibition: -29.2%
[8]; at 0.5 µM
  inhibition: -40.9% (inactive)
[8]; cisplatin combo, at 5 µM
  inhibition: -22.7%
[8]; measured here: with BGB IC20 combination, at 0.5 µM
  inhibition: -45.6%
[8]; measured here: with cisplatin IC20 combination, at 0.5 µM
  inhibition: -37.4%
[8]; single agent, at 5 µM
  inhibition: -34.5%
[9]; BGB IC20 combo, at 0.005 µM
  inhibition: -5.6%
[9]; BGB IC40 combo, at 0.005 µM
  inhibition: -44.6%
[9]; BGB IC40 combo, at 0.05 µM
  inhibition: -20.8%
[9]; at 0.5 µM
  inhibition: -26.1% (inactive)
[9]; cisplatin combo, at 0.05 µM
  inhibition: -24.1%
[9]; cisplatin combo, at 0.5 µM
  inhibition: -19.2%
[9]; cisplatin combo, at 5 µM
  inhibition: -29.2%
[9]; measured here: 5 uM single agent, at 5 µM
  inhibition: -20.6%
[10]; at 0.5 µM
  inhibition: -28.5% (inactive)
[10]; [20]
  inhibition: -23.1%
[10]; measured here: combination with cisplatin, at 0.5 µM
  inhibition: -37.2%
[10]; measured here: combination with cisplatin, at 5 µM
  inhibition: -71.3%
[11]; at 0.5 µM
  inhibition: -17.1% (inactive)
[11]; measured here: with BGB IC20, at 0.5 µM
  inhibition: -39.9%
[11]; measured here: with BGB IC20, at 5 µM
  inhibition: -68.2%
[11]; measured here: with cisplatin IC20, at 0.5 µM
  inhibition: -8.83%
[11]; measured here: with cisplatin IC20, at 5 µM
  inhibition: 0.863%
[11]; single agent, at 5 µM
  inhibition: -30.9%
[12]; at 0.5 µM
  inhibition: -76.3% (inactive)
[12]; measured here: combination with BGB at IC20, at 0.5 µM
  inhibition: -57.7%
[12]; measured here: combination with cisplatin at IC20, at 0.5 µM
  inhibition: -93.4%
[13]; at 0.5 µM
  inhibition: -14.1% (inactive)
[13]; measured here: combo with BGB at IC20, at 0.5 µM
  inhibition: -13.8%
[13]; measured here: combo with cisplatin at IC20, at 0.5 µM
  inhibition: -19.9%

## CCCCCN(CCCCC)C(=O)C(CCC(=O)O)NC(=O)c1ccc(Cl)c(Cl)c1 (stereo unspecified)
[1]; [14]
  fold change: 1 (inactive) and 0.871 (inactive) and 0.904 (inactive)
[1]; [15]
  fold change: 0.913 and 1.58 and 1.45
[1]; [16]
  cell count: 9880 and 9710 and 9580
[1]; [17]
  cell count: 9840 and 11100 and 10600
[2]
  outcome: inactive
[6]; [18]
  z-score: 0.699 (inactive) and -0.377 (inactive)
[6]; [19]
  z-score: -0.146 and -1.36
[3]
  remaining NAD: 10 nM (inactive)
[5]
  z-score: 2.69 (active) and 0.255 (inactive)

## O=C(O)CCC(=O)Nc1ccc(S(=O)(=O)Nc2nccs2)cc1
[1]; [14]
  fold change: 0.889 (inactive) and 0.92 (inactive)
[1]; [15]
  fold change: 0.9 and 3.43
[1]; [16]
  cell count: 8630 and 11000
[1]; [17]
  cell count: 9720 and 12000
[6]; [18]
  z-score: 0.0389 (inactive)
[6]; [19]
  z-score: 0.552
[3]
  remaining NAD: 10 nM (inactive)
[4]
  luciferase signal: 28 AU (inactive)

## CC1(C)O[C@@H]2C[C@H]3[C@@H]4C[C@H](F)C5=CC(=O)CC[C@]5(C)[C@H]4[C@@H](O)C[C@]3(C)[C@]2(C(=O)CO)O1
[1]; [14]
  fold change: 0.775 (inactive)
[1]; [15]
  fold change: 0.796
[1]; [16]
  cell count: 4730
[1]; [17]
  cell count: 6100
[6]; [18]
  z-score: -0.21 (inactive)
[6]; [19]
  z-score: 0.615
[3]
  remaining NAD: 10 nM (inactive)
[4]
  luciferase signal: 228 AU (inactive)

## OCC(O)CN1CCN(c2ccccc2)CC1 (stereo unspecified)
[1]; [14]
  fold change: 0.91 (inactive) and 0.902 (inactive) and 0.934 (inactive)
[1]; [15]
  fold change: 1.09 and 0.695 and 0.504
[1]; [16]
  cell count: 7870 and 8950 and 8400
[1]; [17]
  cell count: 8650 and 9930 and 8990
[6]; [18]
  z-score: -0.14 (inactive) and -0.167 (inactive) and 0.182 (inactive)
[6]; [19]
  z-score: -0.169 and -0.218 and 0.0795
[3]
  remaining NAD: 10 nM (inactive)
[4]
  luciferase signal: 48 AU (inactive)

## O=C(O)c1cc(=O)c2ccccc2o1
[1]; [14]
  fold change: 0.884 (inactive)
[1]; [15]
  fold change: 1.39
[1]; [16]
  cell count: 8030
[1]; [17]
  cell count: 9090
[6]; [18]
  z-score: -0.239 (inactive)
[6]; [19]
  z-score: -0.17
[3]
  remaining NAD: 10 nM (inactive)
[4]
  luciferase signal: 52 AU (inactive)

## Cc1cc(NC(=O)C2=C(O)c3ccccc3S(=O)(=O)N2C)no1
[1]; [14]
  fold change: 0.901 (inactive) and 0.859 (inactive)
[1]; [15]
  fold change: 1.1 and 2.9
[1]; [16]
  cell count: 8700 and 11400
[1]; [17]
  cell count: 9660 and 13300
[6]; [18]
  z-score: 0.335 (inactive)
[6]; [19]
  z-score: 0.203
[3]
  remaining NAD: 10 nM (inactive)
[4]
  luciferase signal: 72 AU (inactive)

## CCN(CC)CCOC(=O)C(c1ccccc1)C1CCCCC1 (stereo unspecified)
[1]; [14]
  fold change: 0.896 (inactive)
[1]; [15]
  fold change: 1.16
[1]; [16]
  cell count: 8670
[1]; [17]
  cell count: 9680
[6]; [18]
  z-score: -2.21 (inactive)
[6]; [19]
  z-score: 0.0498
[3]
  remaining NAD: 10 nM (inactive)
[4]
  luciferase signal: 52 AU (inactive)

## C[C@@H]1C[C@H]2[C@@H]3C[C@H](F)C4=CC(=O)C=C[C@]4(C)[C@@]3(F)[C@@H](O)C[C@]2(C)[C@@]1(O)C(=O)CO
[1]; [14]
  fold change: 0.863 (inactive)
[1]; [15]
  fold change: 1.53
[1]; [16]
  cell count: 6000
[1]; [17]
  cell count: 6940
[6]; [18]
  z-score: 0.578 (inactive)
[6]; [19]
  z-score: 0.936
[3]
  remaining NAD: 10 nM (inactive)
[4]
  luciferase signal: 116 AU (inactive)
